Results published in PubChem BioAssay (Tox21).
Results filed as inconclusive are left out. Activity calls are given as the source filed them. The call rests on the fitted dose curve.

Each compound was assayed against Peroxisome proliferator-activated receptor delta (Homo sapiens) (UniProt Q03181) (assay: qHTS assay to identify small molecule agonists of the peroxisome proliferator-activated receptor delta (PPARd) signaling pathway (AID 743212)). Details: HEK293H PPARd-UAS-bla, beta-lactamase FRET ratio, 17 h; series mostly up to 62.6 µM; activation: at the top concentration.
Description: U.S. Tox21 Program National Center for Advancing Translational Sciences [NCATS] NIH Chemical Genomics Center [NCGC] U.S. Environmental Protection Agency [EPA] National Institutes of Environmental Health Sciences [NIEHS] National Toxicology Program [NTP] U.S. Food and Drug Administration [FDA] Tox21 Assay Overview: The peroxisome proliferator-activated receptors (PPARs) are lipid-activated transcription factors of the nuclear receptor superfamily with three distinct subtypes namely PPAR alpha, PPAR delta (PPARd) and PPAR gamma. All these subtypes heterodimerizes with Retinoid X receptor (RXR) and have different physiological functions. […] To identify the compounds that activate PPAR-delta signaling, GeneBLAzer PPAR delta UAS-bla HEK293H cell line (Invitrogen, Carlsbad, CA, USA) containing a beta-lactamase reporter gene under the control of an Upstream Activator Sequence (UAS) was used to screen the Tox21 compound library.
Tox21 Assay Protocol Summary: PPARd-bla cells were dispensed at 3000 cells/6uL/well in 1536-well black wall/clear bottom plates using a Multidrop Combi (Thermo Fisher Scientific, Waltham, MA) dispenser. After the assay plates were incubated at 37 C and 5% CO2 for 5 h, 23 nL of compounds dissolved in DMSO, positive controls or DMSO only was transferred to the assay plate by a Pintool station (Kalypsys, San Diego, CA). The assay plates were incubated at 37C for 17 h. After 1 uL of LiveBLAzerTM B/G FRET substrate was added using a Bioraptr Flying Reagent Dispenser (FRD) workstation (Beckman Coulter, Indianapolis, IN, USA), the plates were incubated at room temperature for 2 h, and fluorescence intensity was measured by an Envision plate reader (PerkinElmer, Shelton, CT).
On the % scale 0 is the no-effect control and ±100 the full control effect.

Chain of Peroxisome proliferator-activated receptor delta (Homo sapiens) (Q03181 whole entry, looked up): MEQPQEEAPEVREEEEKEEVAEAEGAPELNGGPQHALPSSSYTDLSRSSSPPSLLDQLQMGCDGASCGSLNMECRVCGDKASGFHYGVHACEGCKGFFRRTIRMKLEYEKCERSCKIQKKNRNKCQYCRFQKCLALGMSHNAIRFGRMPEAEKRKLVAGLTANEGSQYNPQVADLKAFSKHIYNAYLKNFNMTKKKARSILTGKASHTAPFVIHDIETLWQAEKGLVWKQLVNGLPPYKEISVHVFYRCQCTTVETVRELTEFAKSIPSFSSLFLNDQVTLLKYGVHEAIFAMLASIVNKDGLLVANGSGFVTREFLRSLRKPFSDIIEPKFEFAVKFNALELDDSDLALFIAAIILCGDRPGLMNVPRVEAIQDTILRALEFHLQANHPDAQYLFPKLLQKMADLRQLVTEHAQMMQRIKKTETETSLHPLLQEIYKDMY

SMILES | activation
C[C@]1(O)CC[C@H]2[C@@H]3CCC4=CC(=O)CC[C@]4(C)[C@@]3(F)[C@@H](O)C[C@@]21C | -5.5% [at 81.1 µM] (inactive)
OC(Cn1cncn1)(c1ccc(F)cc1)c1ccccc1F (stereo not given) | 5.85% (inactive)
[Cl][Sn]([Cl])([Cl])[Cl] | 1.32% [at 81.1 µM] (inactive)
O=C1CN2CCOC2(c2ccccc2Cl)c2cc(Cl)ccc2N1 (stereo not given) | 1.17% (inactive)
CC(C)(C)NCC(O)c1cc(Cl)c(N)c(Cl)c1 (stereo not given) | -0.105% (inactive)
Fc1cc(Br)ccc1CBr | 1.23% (inactive)
CCNc1nc(NC(C)C)nc(OC)n1 | 0.141% (inactive)
CS(=O)(=O)c1cc(C(F)(F)F)ccc1C(=O)c1cnoc1C1CC1 | -1.26% (inactive)
O=[N+]([O-])c1ccc2c3c(cccc13)CC2 | 0.17% (inactive)
CCCCP(CCCC)CCCC | 0.222% (inactive)
O=[N+]([O-])c1ccc(CBr)cc1 | -2.78% [at 81.1 µM] (inactive)
O=C(Nc1ccccc1)c1ccccc1I | -4.36% (inactive)
O=C(Cc1ccccc1)OCc1ccccc1 | -3.66% [at 81.1 µM] (inactive)
CCCCOC(=O)[C@@H](C)Oc1ccc(Oc2ccc(C#N)cc2F)cc1 | -7.44% (inactive)
CC1(C(=O)Nc2ccc(O)c(Cl)c2Cl)CCCCC1 | -0.215% (inactive)
C(CCOCC1CO1)COCC1CO1 (stereo not given) | 2.5% (inactive)
CC(C)(C)C(=O)C(Oc1ccc(Cl)cc1)n1cncn1 (stereo not given) | 1.09% (inactive)
NC(=S)C(N)=S | 1.07% (inactive)
CCC(C)(C)c1cc(-n2nc3ccccc3n2)c(O)c(C(C)(C)CC)c1 | -0.9% [at 81.1 µM] (inactive)
ClCC(Cl)(Cl)Cl | -0.845% [at 81.1 µM] (inactive)

SMILES | activation
CC(C)COP(=O)(OCC(C)C)OCC(C)C | 6.88% (inactive)
CC(C)CC(N(C)C)C1(c2ccc(Cl)cc2)CCC1 (stereo not given) | -1.17% (inactive)
CC1(C)COP(Oc2ccccc2)OC1 | 1.5% (inactive)
Cc1coc2c1CCC(C)C2 (stereo not given) | -2.17% [at 81.1 µM] (inactive)
CCC(=O)C(CCN(C)C)(c1ccccc1)c1ccccc1 | -0.935% (inactive)
Nc1c(Br)cc([N+](=O)[O-])cc1[N+](=O)[O-] | 2.55% [at 81.1 µM] (inactive)
C[C@]12CC[C@H]3[C@@H](CCC4=CC(=O)CC[C@@]43C)[C@@H]1CC[C@@H]2C(=O)O | -4.93% (inactive)
O=C(NCO)NCO | -1.05% [at 81.1 µM] (inactive)
O=C(O)c1cccc(Cl)c1 | 0.058% (inactive)
C[C@@H]1CN(C2CCC(C#N)(c3ccc(F)cc3)CC2)CC[C@]1(C(=O)O)c1ccccc1 (stereo not given in full) | -4.84% (inactive)
CCN(CC)CCOC(=O)C(C)(c1ccccc1)c1ccccc1 | 3.1% (inactive)
CC(COc1ccc(Oc2ccccc2)cc1)Oc1ccccn1 (stereo not given) | -1.63% (inactive)
CCOP(=S)(Oc1cnc(C(C)(C)C)nc1)OC(C)C (stereo not given) | -2.62% (inactive)
CC(N)=S | 2.65% (inactive)
CN1CCC(O)(c2ccc(F)cc2)C(C(=O)c2ccc(F)cc2)C1 (stereo not given) | -0.129% (inactive)
CCCCOC(=O)c1ccccc1N | -1.03% [at 81.1 µM] (inactive)
COC(=O)COc1ccc(Cl)cc1Cl | 4.22% (inactive)
Cc1nnc2n1-c1sc(CCC(=O)N3CCOCC3)cc1C(c1ccccc1Cl)=NC2 | -6.38% (inactive)
CCOC(=O)NC(=S)Nc1ccccc1NC(=S)NC(=O)OCC | 4.32% (inactive)
O=[N+]([O-])c1cc(Cl)c(Cl)c(Cl)c1 | -4.23% (inactive)
